Data: the supplement of paper PMC12067093, “Discovery and optimisation of a covalent ligand for TRIM25 and its application to targeted protein ubiquitination” (Chemical Science, 2025)
Targets with the largest changes are over-represented here; the source holds about 21,000 in all.

Compound: CC1Cc2ccccc2N1C(=O)C1CCCN(C1)C(=O)CCl (mixture of isomers) [TRIM25 ligand 11 (diastereomer mixture)]
Test: probe-labelled cysteine peptide fold change vs DMSO (competition) (log2 fold change); higher = less target engagement (more negative = stronger competition)
Settings: THP-1, incubation time: 4 h
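Also: competitive chemoproteomic profiling in live THP-1 cells with an iodoacetamide desthiobiotin (IA-DTB) probe, comparing probe-labelled peptide intensities in compound-treated cells against DMSO-treated controls.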

Chain of UniProt P15498 (P15498 whole entry, looked up): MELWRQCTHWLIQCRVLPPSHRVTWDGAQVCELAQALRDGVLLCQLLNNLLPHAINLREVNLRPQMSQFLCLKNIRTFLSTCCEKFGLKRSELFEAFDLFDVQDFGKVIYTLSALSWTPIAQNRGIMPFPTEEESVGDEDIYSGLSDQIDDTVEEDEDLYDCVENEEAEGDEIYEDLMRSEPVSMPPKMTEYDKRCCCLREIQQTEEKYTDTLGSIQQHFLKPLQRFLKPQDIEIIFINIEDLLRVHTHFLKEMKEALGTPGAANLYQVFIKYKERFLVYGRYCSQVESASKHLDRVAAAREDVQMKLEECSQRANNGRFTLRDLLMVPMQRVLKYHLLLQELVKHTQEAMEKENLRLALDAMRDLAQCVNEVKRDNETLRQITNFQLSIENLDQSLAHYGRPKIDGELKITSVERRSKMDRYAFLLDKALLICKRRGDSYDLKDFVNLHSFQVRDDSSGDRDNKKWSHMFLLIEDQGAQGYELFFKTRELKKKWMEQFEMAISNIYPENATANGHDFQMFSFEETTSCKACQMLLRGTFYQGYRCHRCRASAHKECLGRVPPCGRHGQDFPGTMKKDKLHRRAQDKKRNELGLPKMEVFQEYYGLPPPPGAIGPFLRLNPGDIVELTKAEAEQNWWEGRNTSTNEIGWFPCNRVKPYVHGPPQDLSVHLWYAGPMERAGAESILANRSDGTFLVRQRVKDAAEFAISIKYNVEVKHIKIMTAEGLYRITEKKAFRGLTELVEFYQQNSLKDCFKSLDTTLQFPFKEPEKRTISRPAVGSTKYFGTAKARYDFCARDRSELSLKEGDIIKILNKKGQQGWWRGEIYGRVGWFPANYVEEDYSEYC
Chain of UniProt O95071 (O95071 whole entry, looked up): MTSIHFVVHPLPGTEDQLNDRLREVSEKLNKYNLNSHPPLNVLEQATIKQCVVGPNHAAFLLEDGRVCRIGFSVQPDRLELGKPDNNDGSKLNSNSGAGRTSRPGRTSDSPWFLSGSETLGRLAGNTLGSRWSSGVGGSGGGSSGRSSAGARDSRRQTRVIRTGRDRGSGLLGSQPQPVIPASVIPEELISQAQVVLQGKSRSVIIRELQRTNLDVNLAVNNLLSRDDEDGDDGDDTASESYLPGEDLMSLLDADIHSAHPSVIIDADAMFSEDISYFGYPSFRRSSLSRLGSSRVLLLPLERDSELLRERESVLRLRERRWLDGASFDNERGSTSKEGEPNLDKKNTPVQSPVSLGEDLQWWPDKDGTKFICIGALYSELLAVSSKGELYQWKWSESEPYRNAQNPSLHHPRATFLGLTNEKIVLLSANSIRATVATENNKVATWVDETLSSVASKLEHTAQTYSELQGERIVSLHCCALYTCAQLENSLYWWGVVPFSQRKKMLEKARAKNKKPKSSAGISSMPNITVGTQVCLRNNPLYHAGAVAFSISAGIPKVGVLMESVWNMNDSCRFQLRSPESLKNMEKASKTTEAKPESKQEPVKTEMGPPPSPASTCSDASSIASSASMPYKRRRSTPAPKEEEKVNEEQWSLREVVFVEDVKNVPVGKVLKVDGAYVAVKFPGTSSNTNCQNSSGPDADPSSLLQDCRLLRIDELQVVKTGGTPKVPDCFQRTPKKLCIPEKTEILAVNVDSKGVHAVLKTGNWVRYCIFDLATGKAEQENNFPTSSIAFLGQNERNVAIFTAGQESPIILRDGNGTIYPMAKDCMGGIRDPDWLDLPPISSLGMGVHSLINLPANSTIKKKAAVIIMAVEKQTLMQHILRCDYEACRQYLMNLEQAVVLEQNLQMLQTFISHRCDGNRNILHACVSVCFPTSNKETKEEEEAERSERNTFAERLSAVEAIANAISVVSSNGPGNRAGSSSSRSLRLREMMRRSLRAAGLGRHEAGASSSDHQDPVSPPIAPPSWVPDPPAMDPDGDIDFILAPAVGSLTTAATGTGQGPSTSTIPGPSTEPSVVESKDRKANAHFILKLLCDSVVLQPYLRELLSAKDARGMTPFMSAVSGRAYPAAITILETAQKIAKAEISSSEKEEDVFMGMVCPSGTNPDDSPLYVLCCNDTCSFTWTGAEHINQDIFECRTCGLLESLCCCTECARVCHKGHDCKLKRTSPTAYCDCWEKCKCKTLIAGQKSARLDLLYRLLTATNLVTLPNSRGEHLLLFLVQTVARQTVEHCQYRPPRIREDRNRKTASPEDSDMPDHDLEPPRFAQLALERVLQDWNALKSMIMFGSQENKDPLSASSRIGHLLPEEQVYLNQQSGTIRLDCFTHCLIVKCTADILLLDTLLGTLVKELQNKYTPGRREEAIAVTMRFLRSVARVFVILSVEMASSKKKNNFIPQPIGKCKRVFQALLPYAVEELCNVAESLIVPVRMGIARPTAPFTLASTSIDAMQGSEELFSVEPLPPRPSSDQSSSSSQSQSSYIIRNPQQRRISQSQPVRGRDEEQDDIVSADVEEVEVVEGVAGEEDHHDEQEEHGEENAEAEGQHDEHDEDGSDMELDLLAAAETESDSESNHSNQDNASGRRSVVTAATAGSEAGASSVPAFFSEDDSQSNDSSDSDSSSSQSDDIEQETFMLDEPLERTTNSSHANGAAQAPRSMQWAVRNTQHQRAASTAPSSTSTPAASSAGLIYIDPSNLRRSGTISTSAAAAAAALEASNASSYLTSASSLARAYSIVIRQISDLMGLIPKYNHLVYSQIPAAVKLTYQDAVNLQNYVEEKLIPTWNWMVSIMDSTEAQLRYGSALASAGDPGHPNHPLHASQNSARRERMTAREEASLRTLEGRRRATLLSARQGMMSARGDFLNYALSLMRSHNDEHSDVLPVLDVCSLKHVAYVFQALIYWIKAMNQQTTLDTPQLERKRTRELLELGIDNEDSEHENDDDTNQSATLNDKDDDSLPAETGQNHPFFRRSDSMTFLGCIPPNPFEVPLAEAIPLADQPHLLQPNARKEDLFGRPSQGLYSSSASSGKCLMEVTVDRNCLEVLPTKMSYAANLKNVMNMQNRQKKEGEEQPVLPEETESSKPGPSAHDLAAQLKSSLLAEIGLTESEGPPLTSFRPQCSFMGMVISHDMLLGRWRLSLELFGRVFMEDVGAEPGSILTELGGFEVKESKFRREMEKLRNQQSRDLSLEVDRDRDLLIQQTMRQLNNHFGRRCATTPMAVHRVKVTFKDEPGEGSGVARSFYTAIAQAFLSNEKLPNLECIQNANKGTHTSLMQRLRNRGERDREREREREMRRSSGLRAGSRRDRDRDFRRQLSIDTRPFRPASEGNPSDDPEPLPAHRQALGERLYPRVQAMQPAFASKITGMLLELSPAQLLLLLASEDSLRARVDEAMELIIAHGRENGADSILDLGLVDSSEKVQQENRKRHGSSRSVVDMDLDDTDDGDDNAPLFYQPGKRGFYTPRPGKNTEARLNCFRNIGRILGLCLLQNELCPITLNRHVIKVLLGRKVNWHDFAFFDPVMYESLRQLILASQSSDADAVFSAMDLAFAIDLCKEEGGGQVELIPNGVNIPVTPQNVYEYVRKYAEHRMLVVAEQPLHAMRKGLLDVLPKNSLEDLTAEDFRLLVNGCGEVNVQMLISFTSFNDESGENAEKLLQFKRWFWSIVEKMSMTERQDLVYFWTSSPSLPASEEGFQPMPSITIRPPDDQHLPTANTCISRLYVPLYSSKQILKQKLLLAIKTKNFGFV
Chain of UniProt Q9C0H2 (Q9C0H2 whole entry): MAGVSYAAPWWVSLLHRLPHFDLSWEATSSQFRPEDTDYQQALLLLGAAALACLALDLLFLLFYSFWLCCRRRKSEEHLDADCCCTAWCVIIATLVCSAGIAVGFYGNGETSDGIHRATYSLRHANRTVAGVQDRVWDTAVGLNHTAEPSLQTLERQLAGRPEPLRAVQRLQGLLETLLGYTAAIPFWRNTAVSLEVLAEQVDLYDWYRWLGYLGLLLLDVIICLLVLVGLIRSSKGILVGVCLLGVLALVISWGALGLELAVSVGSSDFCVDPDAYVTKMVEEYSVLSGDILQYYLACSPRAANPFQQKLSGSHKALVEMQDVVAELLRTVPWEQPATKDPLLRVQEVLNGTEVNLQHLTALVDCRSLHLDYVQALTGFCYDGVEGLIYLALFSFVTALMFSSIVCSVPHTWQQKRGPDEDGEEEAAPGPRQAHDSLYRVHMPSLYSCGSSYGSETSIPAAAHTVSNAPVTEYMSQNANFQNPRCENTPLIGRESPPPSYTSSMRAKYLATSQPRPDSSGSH
Chain of UniProt Q14166 (Q14166 whole entry, looked up): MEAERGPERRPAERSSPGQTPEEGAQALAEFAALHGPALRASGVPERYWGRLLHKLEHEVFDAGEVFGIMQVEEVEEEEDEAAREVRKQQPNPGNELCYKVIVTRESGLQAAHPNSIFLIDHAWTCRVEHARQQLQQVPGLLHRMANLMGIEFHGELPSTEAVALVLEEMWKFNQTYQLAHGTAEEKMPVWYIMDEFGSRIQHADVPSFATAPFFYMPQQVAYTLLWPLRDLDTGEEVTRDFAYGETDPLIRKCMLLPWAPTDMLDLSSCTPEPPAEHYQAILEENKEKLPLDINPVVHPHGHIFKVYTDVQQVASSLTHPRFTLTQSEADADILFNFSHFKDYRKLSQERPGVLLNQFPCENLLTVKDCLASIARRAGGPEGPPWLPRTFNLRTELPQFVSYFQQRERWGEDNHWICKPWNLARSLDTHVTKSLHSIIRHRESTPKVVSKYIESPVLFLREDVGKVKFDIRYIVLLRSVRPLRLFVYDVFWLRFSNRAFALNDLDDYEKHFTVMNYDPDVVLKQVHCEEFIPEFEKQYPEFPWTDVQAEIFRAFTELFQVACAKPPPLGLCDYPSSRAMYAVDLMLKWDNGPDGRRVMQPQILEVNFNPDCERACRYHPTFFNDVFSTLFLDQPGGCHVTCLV
Chain of UniProt P23025 (P23025 whole entry): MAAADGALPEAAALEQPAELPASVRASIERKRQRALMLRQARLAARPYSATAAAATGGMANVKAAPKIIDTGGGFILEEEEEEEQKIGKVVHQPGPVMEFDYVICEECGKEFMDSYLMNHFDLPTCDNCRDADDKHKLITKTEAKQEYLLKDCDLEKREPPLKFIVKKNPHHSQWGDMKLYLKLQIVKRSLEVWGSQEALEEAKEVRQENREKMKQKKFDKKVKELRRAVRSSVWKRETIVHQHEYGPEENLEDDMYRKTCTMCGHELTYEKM

Target	probe-labelled cysteine peptide fold change (10 µM)	probe-labelled cysteine peptide fold change (50 µM)
WDR11_Q9BZH6_411_NSSSGVSPLYSPVSFCGIPVGVLQNK (UniProt Q9BZH6)	-0.0944	-0.0348
UNK_Q9C0B0_299+308_CNDMQQSGSCPR (UniProt Q9C0B0)	0.0296	-0.132
VPS37A_Q8NEZ2_375_TICHCR (UniProt Q8NEZ2)	0.905	0.772
VAV1_P15498_31_VTWDGAQVCELAQALR (UniProt P15498)	0.0648	0.411
TXNDC11_Q6PKC3_815_ECLQSEAVLQR (UniProt Q6PKC3)	-0.111	-0.159
VCP_P55072_174_VVETDPSPYCIVAPDTVIHCEGEPIKR (UniProt P55072)	0.0996	-0.0884
UBR7_Q8N806_374_VQQVELICEYNDLK (UniProt Q8N806)	-0.0738	0.0769
WT1_P19544_385_HTGVKPFQCK (UniProt P19544)	-0.144	-0.103
WAPL_Q7Z5K2_891_ALQHCEELIQQYNR (UniProt Q7Z5K2)	0.739	0.496
VPS29_Q9UBQ0_36+41_IQHILCTGNLCTK (UniProt Q9UBQ0)	0.0402	-0.0827
TSPYL1_Q9H0U9_375_NQDLICSFFTWFSDHSLPESDK (UniProt Q9H0U9)	0.789	0.39
VCPIP1_Q96JH7_940_HCTFPHLPGK (UniProt Q96JH7)	0.0492	0.0163
UIMC1_Q96RL1_121_AIAESLNSCRPSDASATR (UniProt Q96RL1)	0.14	-0.0493
UFC1_Q9Y3C8_116_ICLTDHFKPLWAR (UniProt Q9Y3C8)	-0.522	-0.68
WDR26_Q9H7D7_238_CELTPLK (UniProt Q9H7D7)	-0.0356	-0.0732
UAP1L1_Q3KQV9_50_AALLAELALLEPEALREHCR (UniProt Q3KQV9)	0.0804	0.0782
TUBGCP3_Q96CW5_388_TLAALVDHCQGRK (UniProt Q96CW5)	-0.158	-0.0586
WDFY4_Q6ZS81_878_QVMCEAGLLGTLMASCHR (UniProt Q6ZS81)	0.0899	-0.0334
XPA_P23025_126+129_EFMDSYLMNHFDLPTCDNCR (UniProt P23025)	0.169	0.182

Target	probe-labelled cysteine peptide fold change (10 µM)	probe-labelled cysteine peptide fold change (50 µM)
VPS51_Q9UID3_226_AIQDDCQVITAR (UniProt Q9UID3)	-0.0611	0.0255
TRMT1_Q9NXH9_351_QALVFQCVGCGAFHLQR (UniProt Q9NXH9)	0.147	0.318
XPC_Q01831_514_MCSDGEK (UniProt Q01831)	-0.0167	-0.0661
TTC21B_Q7Z4L5_72_QDVSLCSLLALIYAHK (UniProt Q7Z4L5)	0.155	0.138
TTYH3_Q9C0H2_486_CENTPLIGR (UniProt Q9C0H2)	-0.0936	-0.00547
WDR44_Q5JSH3_642_ECLCCFQHIDFVTAIAFHPR (UniProt Q5JSH3)	0.143	0.281
TTC37_Q6PGP7_1162_CLLTSAIYALQGR (UniProt Q6PGP7)	-0.13	-0.0818
UACA_Q9BZF9_481_ALALECER (UniProt Q9BZF9)	-0.0367	0.0956
TXN2_Q99757_93_VVNSETPVVVDFHAQWCGPCK (UniProt Q99757)	-0.376	-1.25
TTC30B_Q8N4P2_619_DSVIQECVQFLEHCELHGR (UniProt Q8N4P2)	0.056	0.655
WNK1_Q9H4A3_1135_VVECQLETHNR (UniProt Q9H4A3)	0.0982	0.156
TUBA1B_P68363_213_SKLEFSIYPAPQVSTAVVEPYNSILTTHTTLEHSDCAFMVDNEAIYDICRR<|>TUBA4A_P68366_213_SKLEFSIYPAPQVSTAVVEPYNSILTTHTTLEHSDCAFMVDNEAIYDICRR<|>TUBA1A_Q9BQE3_213_SKLEFSIYPAPQVSTAVVEPYNSILTTHTTLEHSDCAFMVDNEAIYDICRR (UniProt Q9BQE3+P68366+P68363)	0.181	-0.0591
UFC1_Q9Y3C8_116_ICLTDHFK (UniProt Q9Y3C8)	-0.127	-0.0548
UBR5_O95071_1942_SHNDEHSDVLPVLDVCSLK (UniProt O95071)	-0.586	-0.263
UBR4_Q5T4S7_1662_LCTFTITQK (UniProt Q5T4S7)	-0.119	-0.0801
WWP2_O00308_186_HQPPSTNCFGGR (UniProt O00308)	-0.035	-0.168
TTC4_O95801_174_HFAEAVNWCDEGLQIDAK (UniProt O95801)	-0.0931	0.216
VPS39_Q96JC1_681_LICDFPFDGLLEER (UniProt Q96JC1)	0.145	0.086
TTLL12_Q14166_418_WGEDNHWICK (UniProt Q14166)	0.0917	0.0468
